Experiment [1] concerns the target Tyrosine-protein kinase SYK (Homo sapiens) (UniProt P43405). The following applies: at 10 µM.
Experiment [2] has as its target T1, Mitogen-activated protein kinase kinase kinase 7 (Homo sapiens) (UniProt O43318).
T1 sequence (whole entry): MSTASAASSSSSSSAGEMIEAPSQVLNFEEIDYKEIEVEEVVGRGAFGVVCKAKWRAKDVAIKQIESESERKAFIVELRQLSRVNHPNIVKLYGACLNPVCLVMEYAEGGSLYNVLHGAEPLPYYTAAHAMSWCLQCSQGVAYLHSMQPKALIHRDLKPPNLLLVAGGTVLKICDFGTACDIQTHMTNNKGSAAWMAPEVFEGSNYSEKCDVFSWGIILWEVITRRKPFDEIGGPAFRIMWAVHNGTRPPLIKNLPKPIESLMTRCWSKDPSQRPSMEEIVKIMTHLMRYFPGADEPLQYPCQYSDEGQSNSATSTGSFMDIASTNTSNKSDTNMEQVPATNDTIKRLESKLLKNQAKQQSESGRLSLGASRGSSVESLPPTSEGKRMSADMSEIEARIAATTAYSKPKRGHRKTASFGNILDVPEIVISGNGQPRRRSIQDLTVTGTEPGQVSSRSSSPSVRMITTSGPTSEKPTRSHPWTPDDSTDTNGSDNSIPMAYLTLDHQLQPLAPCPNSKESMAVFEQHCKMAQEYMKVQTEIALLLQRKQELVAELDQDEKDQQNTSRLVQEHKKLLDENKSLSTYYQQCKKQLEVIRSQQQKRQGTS
The following applies: at 10 µM.

In experiment [3] the target is T2, Serine/threonine-protein kinase TAO2 (Homo sapiens) (UniProt Q9UL54).
T2 sequence (whole entry): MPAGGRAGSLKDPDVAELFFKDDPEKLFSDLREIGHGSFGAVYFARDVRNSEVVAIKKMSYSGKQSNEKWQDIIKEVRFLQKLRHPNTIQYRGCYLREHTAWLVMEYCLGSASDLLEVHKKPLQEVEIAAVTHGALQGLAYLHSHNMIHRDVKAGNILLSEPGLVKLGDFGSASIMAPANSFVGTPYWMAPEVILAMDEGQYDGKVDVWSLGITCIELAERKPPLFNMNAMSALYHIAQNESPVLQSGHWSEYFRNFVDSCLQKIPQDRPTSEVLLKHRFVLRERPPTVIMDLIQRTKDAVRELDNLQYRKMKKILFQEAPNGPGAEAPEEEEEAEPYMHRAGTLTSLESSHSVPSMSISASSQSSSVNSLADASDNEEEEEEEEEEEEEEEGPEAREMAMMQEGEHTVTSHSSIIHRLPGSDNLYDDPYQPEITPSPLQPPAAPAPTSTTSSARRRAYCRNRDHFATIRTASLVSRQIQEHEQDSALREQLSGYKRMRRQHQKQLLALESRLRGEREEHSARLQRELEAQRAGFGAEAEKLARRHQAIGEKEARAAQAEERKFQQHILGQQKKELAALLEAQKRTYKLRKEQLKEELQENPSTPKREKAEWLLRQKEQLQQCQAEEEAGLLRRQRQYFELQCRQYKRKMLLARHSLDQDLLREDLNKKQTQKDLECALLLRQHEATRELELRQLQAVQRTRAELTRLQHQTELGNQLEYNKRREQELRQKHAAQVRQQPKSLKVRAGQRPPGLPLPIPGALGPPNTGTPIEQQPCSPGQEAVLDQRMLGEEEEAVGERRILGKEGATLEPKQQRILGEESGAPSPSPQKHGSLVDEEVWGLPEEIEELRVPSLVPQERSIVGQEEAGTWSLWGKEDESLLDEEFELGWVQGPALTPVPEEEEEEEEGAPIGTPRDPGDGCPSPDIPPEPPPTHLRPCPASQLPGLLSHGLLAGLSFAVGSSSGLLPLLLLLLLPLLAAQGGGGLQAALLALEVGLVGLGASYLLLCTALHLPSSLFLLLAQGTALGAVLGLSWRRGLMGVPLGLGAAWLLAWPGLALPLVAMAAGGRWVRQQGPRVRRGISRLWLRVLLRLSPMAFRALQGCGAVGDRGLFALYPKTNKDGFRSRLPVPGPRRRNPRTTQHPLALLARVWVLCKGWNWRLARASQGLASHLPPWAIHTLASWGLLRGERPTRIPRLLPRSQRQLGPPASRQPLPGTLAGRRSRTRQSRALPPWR
The settings on record: at 1 µM.

Experiment [4] concerns the target T2, Serine/threonine-protein kinase TAO2 (Homo sapiens). The following applies: at 10 µM.
The target in experiment [5] is T3, Serine/threonine-protein kinase TAO3 (Homo sapiens) (UniProt Q9H2K8).
T3 sequence (whole entry): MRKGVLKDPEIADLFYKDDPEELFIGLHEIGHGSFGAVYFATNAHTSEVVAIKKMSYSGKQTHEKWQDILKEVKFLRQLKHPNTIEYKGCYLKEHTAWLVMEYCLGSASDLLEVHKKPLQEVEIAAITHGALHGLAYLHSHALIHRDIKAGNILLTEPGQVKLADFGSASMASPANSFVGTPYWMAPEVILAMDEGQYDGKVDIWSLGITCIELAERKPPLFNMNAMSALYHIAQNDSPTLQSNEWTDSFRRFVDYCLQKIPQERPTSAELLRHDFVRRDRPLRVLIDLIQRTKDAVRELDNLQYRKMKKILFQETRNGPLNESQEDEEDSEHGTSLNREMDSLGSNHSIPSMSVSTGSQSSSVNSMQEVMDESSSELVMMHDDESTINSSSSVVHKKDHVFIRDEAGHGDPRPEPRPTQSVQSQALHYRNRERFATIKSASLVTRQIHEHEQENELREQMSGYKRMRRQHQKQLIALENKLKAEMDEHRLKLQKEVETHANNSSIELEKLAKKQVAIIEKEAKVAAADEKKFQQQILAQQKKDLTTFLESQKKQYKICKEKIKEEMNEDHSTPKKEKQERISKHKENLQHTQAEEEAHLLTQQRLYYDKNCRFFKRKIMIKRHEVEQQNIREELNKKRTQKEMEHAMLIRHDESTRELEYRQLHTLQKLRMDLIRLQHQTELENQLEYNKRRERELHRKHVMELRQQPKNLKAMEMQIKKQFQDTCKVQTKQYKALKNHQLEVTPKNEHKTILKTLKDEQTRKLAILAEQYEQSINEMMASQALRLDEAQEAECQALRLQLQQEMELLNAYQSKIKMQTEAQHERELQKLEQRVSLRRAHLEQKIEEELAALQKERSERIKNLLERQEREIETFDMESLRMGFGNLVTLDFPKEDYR
The following applies: at 1 µM.

For experiment [6], the target named is T3, Serine/threonine-protein kinase TAO3 (Homo sapiens). The settings on record: at 10 µM.
Experiment [7] deals with T4, Serine/threonine-protein kinase TBK1 (Homo sapiens) (UniProt Q9UHD2).
T4 sequence (whole entry): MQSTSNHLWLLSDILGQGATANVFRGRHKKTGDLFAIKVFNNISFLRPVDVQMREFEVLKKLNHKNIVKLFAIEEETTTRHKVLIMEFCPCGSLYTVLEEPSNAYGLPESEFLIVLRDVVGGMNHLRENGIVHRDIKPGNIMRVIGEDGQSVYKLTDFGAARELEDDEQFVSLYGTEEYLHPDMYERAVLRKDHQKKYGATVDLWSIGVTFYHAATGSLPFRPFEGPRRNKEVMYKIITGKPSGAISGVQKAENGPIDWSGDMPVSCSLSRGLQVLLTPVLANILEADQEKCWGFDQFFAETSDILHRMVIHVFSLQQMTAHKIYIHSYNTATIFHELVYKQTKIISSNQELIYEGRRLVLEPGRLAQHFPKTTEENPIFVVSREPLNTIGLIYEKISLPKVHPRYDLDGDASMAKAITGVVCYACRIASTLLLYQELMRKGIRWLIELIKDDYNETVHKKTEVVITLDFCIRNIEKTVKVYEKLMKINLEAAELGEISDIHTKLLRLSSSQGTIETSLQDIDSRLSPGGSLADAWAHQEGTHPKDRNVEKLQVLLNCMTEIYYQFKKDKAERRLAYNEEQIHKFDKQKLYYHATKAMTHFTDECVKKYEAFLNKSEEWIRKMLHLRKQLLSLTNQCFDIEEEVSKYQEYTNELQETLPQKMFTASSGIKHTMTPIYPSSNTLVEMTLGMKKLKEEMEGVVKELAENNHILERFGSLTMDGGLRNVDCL
The settings on record: at 1 µM.

Experiment [8] concerns the target T4, Serine/threonine-protein kinase TBK1 (Homo sapiens). The settings on record: at 10 µM.
In experiment [9] the target is Insulin-like growth factor 1 receptor (Homo sapiens) (UniProt P08069). The settings on record: at 10 µM.
Sequence of Insulin-like growth factor 1 receptor (Homo sapiens) (P08069 31-736 limits assumed): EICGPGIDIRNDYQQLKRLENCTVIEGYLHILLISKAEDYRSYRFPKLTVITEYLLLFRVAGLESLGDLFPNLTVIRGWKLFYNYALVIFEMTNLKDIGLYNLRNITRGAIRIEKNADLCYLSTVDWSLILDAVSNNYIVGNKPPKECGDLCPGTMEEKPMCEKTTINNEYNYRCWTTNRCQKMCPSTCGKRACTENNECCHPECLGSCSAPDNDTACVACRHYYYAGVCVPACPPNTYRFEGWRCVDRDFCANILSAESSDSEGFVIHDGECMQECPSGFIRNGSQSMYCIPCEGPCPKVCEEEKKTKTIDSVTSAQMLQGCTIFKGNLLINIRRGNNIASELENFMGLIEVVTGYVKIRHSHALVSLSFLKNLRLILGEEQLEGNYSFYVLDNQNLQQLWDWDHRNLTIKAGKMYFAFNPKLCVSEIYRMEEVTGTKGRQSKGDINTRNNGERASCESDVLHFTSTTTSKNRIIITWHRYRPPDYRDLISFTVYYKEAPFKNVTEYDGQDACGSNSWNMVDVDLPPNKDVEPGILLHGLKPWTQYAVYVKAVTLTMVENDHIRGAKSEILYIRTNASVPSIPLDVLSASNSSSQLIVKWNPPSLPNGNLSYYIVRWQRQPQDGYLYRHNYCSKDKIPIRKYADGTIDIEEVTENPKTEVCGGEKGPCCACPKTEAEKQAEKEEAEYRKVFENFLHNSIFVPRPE
Sequence of Insulin-like growth factor 1 receptor (Homo sapiens) (P08069 741-1367 limits assumed): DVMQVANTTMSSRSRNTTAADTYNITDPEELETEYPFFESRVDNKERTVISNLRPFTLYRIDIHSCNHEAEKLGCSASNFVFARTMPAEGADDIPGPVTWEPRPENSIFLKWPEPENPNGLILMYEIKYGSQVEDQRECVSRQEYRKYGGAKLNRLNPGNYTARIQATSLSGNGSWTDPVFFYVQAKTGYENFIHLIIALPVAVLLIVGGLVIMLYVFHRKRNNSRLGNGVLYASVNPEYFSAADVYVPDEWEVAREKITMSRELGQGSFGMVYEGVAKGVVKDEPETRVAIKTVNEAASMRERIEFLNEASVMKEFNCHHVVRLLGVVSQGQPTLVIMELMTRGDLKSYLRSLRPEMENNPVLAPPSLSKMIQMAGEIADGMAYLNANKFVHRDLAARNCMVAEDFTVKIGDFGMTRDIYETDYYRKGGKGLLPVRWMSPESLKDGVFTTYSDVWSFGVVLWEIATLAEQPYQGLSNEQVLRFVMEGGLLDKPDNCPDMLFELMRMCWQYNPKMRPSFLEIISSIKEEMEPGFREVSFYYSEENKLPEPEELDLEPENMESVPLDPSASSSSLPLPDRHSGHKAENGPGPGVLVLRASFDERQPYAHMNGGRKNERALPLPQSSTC

For the molecule `O=C1NC(=O)C(c2c[nH]c3ccccc23)=C1c1c[nH]c2ccccc12`, the residual activity turned out to be 82% in [1]; 75% in experiment [2]; 82% in [3]; 35% in experiment [4]; 69% in experiment [5]; 26% in [6]. For the same molecule, the figures for the residual activity in experiment [7], in experiment [8] and in experiment [9] were 70%, 14% and 76%, respectively.

For the origin of these results see ChEMBL document CHEMBL2218924, “A broad activity screen in support of a chemogenomic map for kinase signalling research and drug discovery” (Biochem J, 2013).
